# The full ranking holds about 33,000 sequences; the median of “E-score (-0.5 to 0.5)” is about -0.054, and the highest 2% start at about 0.35. Only a selection was taken, and the highest values are over-represented in it overall.
# Target: T1, Stb5 (UniProt P38699)
# T1 sequence: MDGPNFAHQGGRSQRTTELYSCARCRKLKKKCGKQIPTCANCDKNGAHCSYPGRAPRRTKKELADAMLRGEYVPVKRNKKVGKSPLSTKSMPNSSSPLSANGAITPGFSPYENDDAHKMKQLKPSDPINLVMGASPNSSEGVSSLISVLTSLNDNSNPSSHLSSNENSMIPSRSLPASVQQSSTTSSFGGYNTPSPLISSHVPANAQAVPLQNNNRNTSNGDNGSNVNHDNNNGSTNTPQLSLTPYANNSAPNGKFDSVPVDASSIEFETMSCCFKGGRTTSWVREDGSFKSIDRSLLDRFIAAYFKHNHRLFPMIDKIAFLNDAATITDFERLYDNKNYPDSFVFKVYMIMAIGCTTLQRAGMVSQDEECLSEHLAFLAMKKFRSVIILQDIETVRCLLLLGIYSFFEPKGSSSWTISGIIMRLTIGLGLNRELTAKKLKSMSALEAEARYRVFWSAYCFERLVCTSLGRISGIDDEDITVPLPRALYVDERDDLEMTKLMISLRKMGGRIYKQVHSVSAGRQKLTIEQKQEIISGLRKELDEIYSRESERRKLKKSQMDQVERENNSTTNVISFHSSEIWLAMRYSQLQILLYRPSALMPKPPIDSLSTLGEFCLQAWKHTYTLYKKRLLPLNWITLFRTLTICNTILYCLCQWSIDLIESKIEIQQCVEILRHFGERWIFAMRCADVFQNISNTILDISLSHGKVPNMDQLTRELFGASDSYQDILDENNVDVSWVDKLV
# Assay: PBM E-score (8-mer binding enrichment) (E-score (-0.5 to 0.5)); higher = stronger / more preferred TF binding
# Conditions: protein concentration: 200 nM; construct: GST-full length
# Method: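 Universal 'all 10-mer' protein binding microarrays (Agilent AMADID 015681) probed with GST-tagged S. cerevisiae TFs (full-length or DBD) made by in vitro transcription/translation (PURExpress), about 100-200 nM. Bound TF was detected with fluorescent anti-GST. Each ungapped 8-mer (which stands for itself and its reverse complement) is scored by the PBM enrichment score (E-score), a modified Wilcoxon-Mann-Whitney statistic from -0.5 to +0.5, computed with the Universal PBM Analysis Suite. Scale: above 0.35 generally sequence-specific binding.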
row,Sequence,PBM E-score
1,ATGATGCA,-0.187
2,GAAACCCC,0.353
3,CGGTCTCA,0.376
4,CGCGGTCA,0.21
5,CCCGTTTA,0.188
6,AAGAGTGC,-0.0116
7,CGTCTAAA,-0.027
8,CCGCCGCC,0.361
9,CTGCACTA,-0.0814
10,ATGAACGA,-0.0854
11,TCACCGAA,0.217
12,AGTCCGCC,0.42
13,CCCCCGAA,0.213
14,GATTCTCC,0.112
15,AGGGATTA,0.0519
16,ACCGCCTA,0.206
17,AGCGCCGG,0.376
18,GTTTTCGA,-0.115
19,ATCGGACC,0.398
20,ACGAGAAT,0.00633
21,CCCCGGGC,0.265
22,AGCTCCGC,0.406

row,Sequence,PBM E-score
1,AGGGCCGG,0.271
2,GTATGGTA,-0.168
3,GGGAATAA,0.373
4,GGAAAGCA,0.024
5,AACCGCTG,0.0244
6,GACCCGAC,0.295
7,AAGCGGAG,0.252
8,CAGCGTAA,-0.168
9,CCTCCAAC,-0.199
10,ACTCCGTC,0.367
11,CGTCCGTC,0.21
12,AAGCTCCT,-0.165
13,AATGCCGA,0.419
14,ATAATGCG,0.0614
15,AAAAGCAT,-0.0942
16,TAGCGATA,0.0393
17,CCCCGTGC,0.375
18,CATCTAGC,-0.12
19,AGTGCCGC,0.381
20,ACCCCAGC,-0.0864
21,GGGAGGCA,0.111
22,AATCCCGC,0.398

row,Sequence,PBM E-score
1,CCTAGGTC,-0.15
2,AGGTATCC,-0.211
3,GGGAGTCA,-0.163
4,GGTATGTA,0.18
5,CTAAGGCA,-0.101
6,GCACTCAA,-0.0587
7,GCCCAAAC,-0.0152
8,AGTGTAAC,-0.175
9,AGCATCGG,0.214
10,GCGTCGGA,0.345
11,AAGCCCGC,0.443
12,ACCTCACA,-0.181
13,CGGGCCTC,0.108
14,ACCGACCA,0.332
15,ACGCGGAC,0.241
16,ATCGATAA,-0.139
17,ACACGGCC,0.116
18,ACCTTTGC,-0.0619
19,ACCAGTGA,-0.215
20,ACGCCGGA,0.343
21,CAACACCC,-0.206
22,AGAGTGCT,-0.0924

row,Sequence,PBM E-score
1,GACCGCTC,0.267
2,CACCGGCG,0.417
3,ATAACCCC,0.412
4,TACATATA,0.0481
5,CATACCGG,0.193
6,AGTACCGC,0.435
7,GGAACCCC,0.19
8,AATTGCCA,-0.27
9,GACACCGC,0.454
10,CGGGACTC,0.184
11,GGGTATCA,-0.079
12,CTGTGGCA,-0.279
13,CCCTCAAC,-0.125
14,AATACCGA,0.415
15,TTCACCAA,-0.0231
16,ATGGCGAG,-0.242
17,AGATTTTA,0.0159
18,ATCTCCGA,0.394
19,AATTCCGA,0.265
20,GTTCGATA,-0.036
21,AACTCCAT,0.144
22,CTTTTTAC,0.145

row,Sequence,PBM E-score
1,ACTTGCAA,-0.00221
2,TAGTCAGA,-0.116
3,GGCCCGAA,0.149
4,AATCACCG,0.441
5,CGGCGGTC,0.355
6,TCTAGTCA,-0.11
7,AACTGCGT,-0.00018
8,ACGGACCA,0.237
9,AGAATCTG,-0.0539
10,ACGGACAC,0.215
11,CATGCCCG,0.122
12,GGGATGTA,-0.0169
13,CCGCCGTA,0.381
14,CATGCCGA,0.168
15,AAGGACGG,0.162
16,CGAATTGA,-0.12
17,AAAGGACT,-0.0879
18,ATTATCCA,-0.0234
19,CAACCCGG,0.0495
20,GCCACCGA,0.139
21,CACTGTCA,-0.352
22,GCCGCCCC,0.388
